# Laboratory results as given in ChEMBL document CHEMBL3988442, “University of Dundee, Small-Polar-MMV Screening Library” (2021).
# Molecular target: AMP-activated protein kinase, AMPK (Homo sapiens) (UniProt P54646+O43741+P54619+Q9UGJ0+Q9Y478+Q13131+Q9UGI9)
# Test: AMP-dependent Kinase enzyme assay. An in vitro enzyme assay that detects ADP turnover that is directly proportional to AMPK activity. This uses naive AMPK that is activated during the assay with MK-8722
# Format: functional
# Set-up: scale not given: direction of the effect not stated beside the values
# Conditions: 30 µM
row,SMILES,Percent Effect [%]
1,COc1ccccc1CNC(=O)C(C)N1CC(n2nc(C)cc2C)C1 (centres undefined),3.14
2,N#Cc1cccc(N2CCC(CO)(CCc3ccccc3)CC2)n1,3.06
3,N#Cc1c(N)nc2c(c1C1CCOC1)CCc1cc(O)ccc1-2 (centres undefined),32
4,CS(=O)(=O)N1CC[C@]2(O)CCN(c3ccnc(N)n3)C[C@@H]2C1,-13.7
5,NC(=O)C1CCN(CCCNC(=O)Nc2nccs2)CC1,5.68
6,O=C(O)c1ccn(-c2ccccc2NC(=O)c2ccccc2Cl)n1,5.51
7,CCN(CC)C(CNC(=O)c1cccnc1-n1cncn1)c1ccsc1 (centres undefined),5
8,COc1c(C)cnc(CN2CCn3c(C)nnc3C2)c1C,8.91
9,COc1cc(C)c(S(=O)(=O)CC(=O)N(C)C(C)C)cc1OC,5.04
10,O=C(Cn1ccnc1)N1CC[C@H](Oc2cccc(F)c2)[C@@H](O)CC1,8.87
11,O=C(NC1CC1)C1CNCCN1C(=O)CCOc1ccccc1 (centres undefined),4.98
12,O=C(N1CC(c2cccnc2)C1)C1(c2ccc(F)cc2)CCOCC1,0.43
13,NC(=O)CN(Cc1ncc(-c2ccc(Cl)cc2)o1)C1CCCC1,-5.3
14,CC1(C)Cc2nc(C(C)(C)C)ncc2C(NC(=O)C2(N)CC2)C1 (centres undefined),-16.9
15,COc1ccccc1CC(C)CC(=O)N(C)Cc1cc(C)on1 (centres undefined),3.99
16,COc1ccccc1C(C)(C)NC(=O)c1ccc(F)c(NC(C)=O)c1,-4.2
17,COCCNc1nc(C)nc2c1CCN(C[C@H]1CC[C@@H](N)CC1)CC2,1.5
18,Cc1ccccc1C(=O)NC[C@@H]1CCN(C(=O)c2cccn2C)C[C@H]1O,-3.19
19,CN1CCCC(CCC(=O)N2CCc3c(nc(CC4CC4)[nH]c3=O)C2)C1 (centres undefined),10.8
20,CC(=O)N1CCC(c2ncc(C(=O)Nc3ccc(F)cc3)c(C)n2)CC1,-4.39

row,SMILES,Percent Effect [%]
1,CCc1c(C)nc2cc(-c3nccn3C)nn2c1N1CCCC(CO)C1 (centres undefined),26
2,Cc1nc2cc(-c3nccn3C)nn2c(N2CCCC2)c1C,16.5
3,Cc1cc(N2CCCC2)nc(CNS(=O)(=O)Cc2ccccc2)n1,5.01
4,C[S+]([O-])CCNC(=O)N1CCN(c2cc(F)ccc2F)CC1 (centres undefined),2.94
5,CN(Cc1n[nH]c2c1CCC2)C(=O)c1cc(-c2cccn2C)n[nH]1,-16.6
6,O=S(=O)(NCc1cn2ccccc2n1)N1CCOCC1,9.32
7,COc1ccc(Cn2c(CCc3c(C)n[nH]c3C)n[nH]c2=O)cc1,-3.53
8,CC(O)CN1CCN(Cc2coc(-c3cccc(Cl)c3)n2)CC1 (centres undefined),-7.56
9,CN(C)c1nc2c(c(=O)[nH]1)Cc1ccccc1OC2,2.09
10,Cc1cc(C)n(CCN2CCC(N(C)Cc3noc(C4CC4)n3)C2)n1 (centres undefined),3.34
11,CC(C)c1nc(CSc2nnc(C3CC3)n2CC(N)=O)no1,-5.73
12,CC(=O)Nc1ccc(-c2ccccc2NC(=O)CN)cc1,17.8
13,CS(=O)(=O)NCC1(O)CCCN(C(=O)CCn2cc(Cl)cn2)CC1 (centres undefined),-0.47
14,O=C(NCCc1cc(N2CCOCC2)nc(NC2CC2)n1)C1CCCO1 (centres undefined),-0.703
15,CCc1cnc(C(C)NC(=O)N2CCCN(CC(F)F)CC2)s1 (centres undefined),-2.53
16,c1ccc(CCCn2ccnc2-c2cn(C3CCNCC3)nn2)nc1,-13.8
17,NC(=O)C1CCN(C(=O)CCSCc2ccccc2)CC1,8.64
18,Cc1ncsc1C(=O)NCCCN1CCCCCC1=O,-10
19,CC(C)c1nnc(CN2CCCc3ccc(S(N)(=O)=O)cc32)o1,0.503
